Screening results from PubChem BioAssay.
EWS-Fli inh: EWS/Fli transcriptional activity inhibition; inhibition, % at 12.6 µM; hit rate 0.67% among 350,000; A673 NR0B1-luciferase reporter, viability-normalised;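 active means mean inhibition of at least 50% after viability correction, with every replicate also passing that limit; inconclusive means mean reaches 50% but only one of two replicates passes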;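 further: firefly luciferase signal divided by Alamar Blue viability fluorescence both relative to DMSO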
LGR2 antag: inhibitors of bursicon-induced Drosophila LGR2 receptor cAMP signaling | inhibition, % at 9.99 µM | hit rate 0.35% among 380,000 | AID 720647 | HEK293 LGR2, CRE-luciferase, bursicon-stimulated, 4 h;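 active means drop in luminescence signal, shown as inhibition above about 50% in the replicate tests, limit read from the data, passing the limit was not always enough; inconclusive means probably only some replicates passing the limit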;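 further: agonist challenge used bursicon conditioned medium at about half maximal strength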
TROY signal inh: blocks TROY-dependent signaling in reporter cells; Q293 LMP1-TROYcd NF-kB luciferase reporter, 4 h; inhibition, % at 10 µM; hit rate 0.98% among 360,000;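 active means compounds whose plate-normalised and pattern-corrected inhibition of the luciferase reporter signal at the single screening dose is 50% or more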
EBV LMP1 NFkB: reduces LMP1-driven NF-kappaB luciferase signal. LMP1-induced NF-kappaB luciferase reporter cells, luminescence. inhibition, % at 12.5 µM. hit rate 0.69% among 350,000. AID 504558; in the data active means inhibition above about 41%; inconclusive means no clear call, values can overlap the other calls;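 further: 0% = neutral control wells and 100% = reference inhibitor control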
TWEAK Fn14 block: blocks TWEAK-Fn14 interaction in a reporter cell assay; hit rate 2% among 360,000; inhibition, % at 10 µM; AID 1159606; TWEAK-stimulated Fn14 reporter cells, luciferase luminescence, 8 h; in the data active means inhibition above about 50%
An asterisk follows results filed as active; ? = inconclusive; · = no result shown. The list is not random: actives were taken first. Their share in the collection is about 2.5%.

SMILES	EWS-Fli inh	LGR2 antag	TROY signal inh	EBV LMP1 NFkB	TWEAK Fn14 block
COc1ccccc1-c1ccc([C@H]2[C@@H](CO)N(C(=O)NC(C)C)[C@H]2C#N)cc1	-22.2	-24.6	·	·	·
O=C(Nc1nnc(-c2ccc3c(c2)CCCC3)o1)c1c(F)cccc1F	15.7	-14.4	22.4	-6.3	52.8*
C[C@H]1CN([C@@H](C)CO)C(=O)c2cc(NC(=O)C3CC3)ccc2O[C@@H]1CN(C)Cc1ccccc1	0.1	-21.1	·	·	·
COCC(=O)Nc1ccc2c(c1)C(=O)N(C)C[C@@H](OC)[C@@H](C)CN(C(=O)C1CCCC1)[C@H](C)CO2	-20.2	6.1	·	·	·
CCc1ccc(NC(=O)Nc2ccsc2C(=O)OC)cc1	·	17.7	62.7*	-16.2	52.9*
C=CCN(CC=C)C(=O)C1c2ccccc2Oc2ccccc21	4.6	11.0	-6.3	-10.2	25.4
COCCn1c(C)cc(C(=O)COC(=O)C23CC4CC(CC(O)(C4)C2)C3)c1C	·	·	65.0*	41.7*	76.0*
COc1cc2nc(N3CCN(c4cc(C)ccc4C)CC3)nc(N)c2cc1OC	59.5*	41.2	41.9	4.2	-295.7
Cc1ccc(-c2csc(NC(=O)c3ccc(-c4ccccc4)cc3)n2)o1	·	·	48.6	-2.1	67.5*
Cc1cc(C=C2C(=O)c3ccccc3C2=O)c(C)n1C	·	-36.6	46.4	-2.1	28.9
O=[N+]([O-])c1ccc(-c2ccc(C=Nc3cccc4ccccc34)o2)cc1	·	·	62.8*	-2.8	61.9*
CC1CCc2nc3ccccc3c(C(=O)OCC(=O)NC3CCS(=O)(=O)C3)c2C1 (configuration not stated)	8.6	-7.1	-5.4	-3.5	2.4
CCOC(=O)c1c(CSc2nc(C)cc(C)c2C#N)n(C)c2cc(Br)c(OC(C)=O)cc12	-4.3	11.9	27.0	50.2*	60.8*
CC(C1CC1)N(Cc1ccccc1)C(=O)NC(=O)c1ccccc1 (configuration not stated)	-11.0	13.4	7.2	-5.9	-11.0
Cc1noc(C)c1C(=O)OCC(=O)c1c[nH]c2ccccc12	·	·	-26.8	-2.4	6.5
CCC(Oc1ccccc1)C(=O)NC1CCSC1=O (configuration not stated)	-6.5	-6.7	-2.7	65.7*	-4.0
COc1ccc(CN(C)C[C@H]2Oc3ccc(NC(=O)Nc4ccc(F)cc4)cc3CC(=O)N([C@@H](C)CO)C[C@@H]2C)cc1	3.0	5.1	·	·	·
CCc1cccc(CC)c1NC(=O)C1CC(=O)N(c2ccc3c(c2)OCCO3)C1 (configuration not stated)	·	·	21.8	2.6	68.9*
C[C@H](CO)N1C[C@H](C)[C@@H](CN(C)C(=O)Nc2cccc3ccccc23)Oc2ccc(NC(=O)Nc3ccc(C(F)(F)F)cc3)cc2CC1=O	15.6	14.9	·	·	·
CCCC#Cc1ccc([C@@H]2[C@@H](C#N)N(C(=O)C3CCC3)[C@@H]2CO)cc1	5.2	-2.7	·	·	·
COc1ccc(OC)c(COC(=O)c2cc([N+](=O)[O-])ccc2N2CCOCC2)c1	64.6*	-4.3	-9.0	10.5	-17.9
O=C(C[C@@H]1CC[C@@H]2[C@H](COC[C@H](O)CN2C(=O)Cc2ccccc2)O1)NC1CCCC1	10.0	17.9	·	·	·
COc1ccc(S(=O)(=O)NCCc2csc(-c3cccnc3)n2)cc1	10.1	2.1	11.4	77.5*	-3.4
Cc1ncc(CO)c2cc(S(=O)(=O)c3ccc(F)cc3)c(=O)oc12	4.4	1.2	-4.0	-8.5	6.7
Cc1ccc(NC(=O)c2cc(S(=O)(=O)N3CCOCC3)ccc2F)c(C)c1	·	·	-20.3	-10.3	79.7*
SMILES	EWS-Fli inh	LGR2 antag	TROY signal inh	EBV LMP1 NFkB	TWEAK Fn14 block
Cc1cccc(NC(=O)c2ccc3c(Cl)c4c(nc3c2)CCCC4)n1	14.2	-68.9	70.6*	-33.9	62.9*
O=C(c1ccc(-c2nc3ccccc3s2)s1)N1CCOCC1	76.8*	76.4*	·	·	·
O=[N+]([O-])c1cccc(C=NNC(=S)NC23CC4CC(CC(C4)C2)C3)c1	-1.8	-58.8	60.5*	-8.4	11.0
Cn1c(C(=O)N2CCN(c3ccc(Cl)cc3)CC2)cc2c(=O)[nH]c3ccccc3c21	·	·	5.1	27.3	1.8
COC(=O)c1cc(=O)n(Cc2ccc3c(c2)OCO3)c(=Nc2ccc(F)cc2)s1	0.0	?	21.5	-2.1	41.7
C[C@H](CO)N1C[C@H](C)[C@H](CN(C)S(=O)(=O)c2cccs2)OCCCC[C@H](C)Oc2ccc(NC(=O)c3ccncc3)cc2C1=O	-1.2	15.0	·	·	·
O=C(Nc1cccc(Cl)c1)c1ccc(S(=O)(=O)NCC2CCCO2)cc1 (configuration not stated)	7.5	-0.2	4.4	2.2	62.8*
O=c1c2ccccc2ncn1Cc1nc2ccccc2s1	·	·	-47.2	-8.3	-32.6
CO[C@H]1CN(C)C(=O)c2cc(NC(=O)Nc3ccccc3)ccc2OC[C@H](C)N(C(=O)Nc2c(C)noc2C)C[C@H]1C	-8.6	8.1	·	·	·
Cc1cc(C)c(C)c(S(=O)(=O)N2CCN(c3ncnc4ccccc34)CC2)c1C	23.4	78.8*	58.2*	22.8	92.8*
CC(=O)Oc1ccc(C(=O)Nc2ccc(S(=O)(=O)NCC3CCCO3)cc2)cc1 (configuration not stated)	3.1	9.5	50.5*	-3.4	41.8
COc1ccccc1C#Cc1cnc2c(c1)C(=O)N([C@H](C)CO)C[C@H](C)[C@@H](CN(C)C(=O)CC1CC1)O2	-4.5	-3.4	·	·	·
CC(=O)N1CCCc2cc(S(=O)(=O)N3CCCC(C(=O)N4CCN(c5cc(C)ccc5C)CC4)C3)ccc21 (configuration not stated)	17.8	5.9	44.4	15.7	54.0*
Cc1cc(NC(=O)c2ccc3c(c2)OCO3)no1	·	3.2	-31.6	-1.4	11.0
CN1c2ccc(-c3ccc(F)cc3)cc2[C@H]2[C@H](CCN2C(=O)c2ccc(F)cc2)[C@@H]1CO	-13.2	9.2	·	·	·
CC1=NN(c2cccc(C(=O)O)c2)C(=O)/C1=C\C=C\c1ccco1	·	-155.4	-38.0	3.6	-7.2
O=c1cc(-c2ccccc2)[nH]c2cc(Cl)ccc12	59.4*	·	20.7	14.8	-8.2
CCN(CC)c1ccc(NC2=C(Cl)C(=O)c3ccccc3C2=O)cc1	·	·	-5.7	80.1*	57.5*
O=C(Nc1ccc(N2CCCC2)c(Cl)c1)c1cccnc1	·	·	·	-10.0	82.8*
O=C1CS/C(=N\c2ccccn2)N1C1CCCCC1	·	·	8.8	3.1	53.3*
COc1ccc(Cl)cc1NC(=O)C/C(C)=N/NC(=O)c1ccccc1[N+](=O)[O-]	9.6	12.9	-3.8	24.6	-4.4
O=C(Nc1ncccn1)c1cc([N+](=O)[O-])cc([N+](=O)[O-])c1	·	10.6	-3.5	-0.7	-8.9
COc1ccc(C(=O)Oc2cccc(Nc3ncnc4ccccc34)c2)cc1OC	-15.9	6.0	53.6*	34.1	82.3*
Cc1ccccc1S(=O)(=O)NCC[C@H]1CC[C@@H](NC(=O)C2CCOCC2)[C@H](CO)O1	3.4	9.0	·	·	·
CC(=O)Nc1cccc(-c2ccnc3c2CC(C(=O)Nc2cccc(Oc4ccccc4)c2)O3)c1 (configuration not stated)	13.8	19.5	40.9	·	57.1*
C=CCN=C1NN=C(c2cc(C)n(CCOC)c2C)CS1	85.3*	?	13.9	44.9*	40.5
